Reference: ChEMBL document CHEMBL4513216, “Probing the Open Global Health Chemical Diversity Library for Multistage-Active Starting Points for Next-Generation Antimalarials” (ACS Infect Dis, 2020)
The campaign covered roughly 69,000 compounds. About 8,600 (12%) showed an effect of 50% or more. The entries come from a sample that favours strong results as a whole.

System: Plasmodium berghei
Experiment: Screen against P. berghei liver stage (PbLuc), transformed with Luciferase, at 10uM
Type: functional, HepG2
Details: tested at 10 uM

SMILES	INHIBITION [%]
CC1CCN(S(=O)(=O)c2ccc(C(=O)N3CCSCC3)cc2)CC1	-2.39
CC(=O)N[C@@H]1CN(C2CCN(c3cccc(C)c3C)CC2)C[C@H]1C(C)C	66.1
O=C(c1ccnc(NC2CC2)c1)N1CCCC1c1cccc(Br)c1 (stereo not given)	-96.5
COc1ccc(C2=CCN(C(=O)CN(C)Cc3ccco3)CC2)cc1	46.2
O=C(O)c1ccc(Cc2cccc(F)c2)nc1	3.48
Cc1ccc(-c2cnnc(N3CCCC3c3nonc3C)n2)o1 (stereo not given)	5.67
CC(c1cccc(F)c1)N1CCN(Cc2nccn2C)CC1 (stereo not given)	-39.7
CCc1nc(CN2CCCN(Cc3nnc(C4CC4)o3)CC2)no1	37.9
COCc1ccc(C(=O)N2CCC(c3cc4ncc(C)nc4[nH]3)C2)cc1 (stereo not given)	20.8
CC(C)N1CCC2(CC1)C(=O)N(c1cccnc1)c1ccc(F)cc12	28.2
CN1CCCCC(C2CCN(S(=O)(=O)c3cn(C)cn3)CC2)C1=O (stereo not given)	-23.4
O=S1(=O)C[C@@H]2[C@H](C1)N(Cc1cc(F)cc(Cl)c1)CCN2CCO	58.5
CCN(CC)CCNC(=O)c1ccc(Cl)c(NS(C)(=O)=O)c1	18.6
CN1CCCC[C@@H]2[C@H]1[C@@H](c1ccccc1)CCN2S(=O)(=O)N1CCCC1	61.7
Cc1ccc2nc(C)c(C)c(C(=O)N3CCC4(CCO4)CC3)c2c1	33.3
Cc1ccc(N2CCCN(C(=O)CCCn3ccnc3C)CC2)nn1	7.18
Cc1cnn(CCNCc2cc(C#N)ccc2F)c1	34.15
CCc1ccc(C2c3nc[nH]c3CCN2Cc2nccn2CC)nc1 (stereo not given)	29.3
O=C(CCN1CCc2[nH]nc(C(F)(F)F)c2C1)Nc1ccccc1	61.1
CC(NC(=O)N1CCCN(C)CC1)c1ccc(S(N)(=O)=O)cc1 (stereo not given)	-5.22
COc1ccc(CN(C)Cc2c(C)noc2C)c(Br)c1OC	26.8
CC(C)CN1CCC2(C=C(C(=O)N3CCCC3)c3ccccc32)CC1	-17
O=C(Cc1ccc2c(c1)OCCO2)NCc1ccc(-n2cncn2)nc1	19.2
C[C@@H]1CN(c2ccc(Cl)cn2)CC[C@@]1(O)C1CCOCC1	17.215
CC(=O)c1cc(CN2C[C@@H]3CC[C@H]2CN(Cc2c(C)noc2C)C3)cs1	-33.5
Cc1cc(CN[C@@H](Cc2ccccc2)C(N)=O)c(C)s1	53.3
CCC(CNC(=O)c1ccccc1Br)N1CCc2ccccc2C1 (stereo not given)	56.4
O=C(CN1CCCC(Cn2cncn2)C1)Nc1cccnc1 (stereo not given)	-43.9

SMILES	INHIBITION [%]
CCOCc1nc2c(c(NC(CC)c3ccncc3)n1)CCNCC2 (stereo not given)	37.7
Cc1ccc(CN2CCOC3(CCCN(C(=O)c4ccco4)C3)C2)s1 (stereo not given)	28.5
CC(C)NC(=O)CCN1CCCC1c1cccc2c1OCCO2 (stereo not given)	35.4
COc1ccccc1C(O)CNC(=O)Nc1ccccn1 (stereo not given)	35.9
CC(C)n1cnnc1C1CCCN(S(=O)(=O)CCCC#N)C1 (stereo not given)	48.3
COCCn1cc(NC(=O)NC(C)CCc2ccccc2)ccc1=O (stereo not given)	28.7
CCc1nccn1-c1cncc(C2CCCN2)n1 (stereo not given)	51.7
CC(C)c1cc(C(=O)N(C)Cc2cccc3ncccc23)n(C)n1	67.2
Cc1ccc(N2CC3(COCCN(Cc4ccccn4)C3)OCC2=O)s1 (stereo not given)	60.1
O=C(O)C1(n2ccc(-c3ccco3)n2)CCN(Cc2ccsc2)CC1	-14.3
CCCC(=O)N(CCCN1CCOCC1)c1nc2c(F)cccc2s1	32.1
Cc1cnc(C)c(N2CCN(CC3CCCO3)CC2)n1 (stereo not given)	4.93
Cn1ccnc1-c1ccc(NCC2COc3ccccc3O2)nn1 (stereo not given)	-9.17
CCCN(CCC)C(=O)c1sc(C)nc1C	-3.14
COc1cccc(CNc2cc(CO)ccc2Cl)c1	42.6
CC(C)C(=O)NS(=O)(=O)c1ccc(C#N)cc1C(F)(F)F	-4.94
CCc1ccc(CN2CCc3ncnc(-c4cccnc4)c3CC2)o1	-48.8
CNC(=O)[C@H]1C[C@H]2CN(C(=O)Nc3ccccc3)C[C@@H]1O2	-26.5
Cc1nc(C)c(CCN2CCC(Oc3ccccc3F)CC2)s1	86.4
Cc1cc(NC(=O)CN2CCn3c(nnc3C(C)C)C2)on1	-0.219
CN(C)C(=O)C1CSCN1C(=O)CCc1ccco1 (stereo not given)	-75
O=C(NCc1ccccc1)[C@H]1C[C@H]2CN(C(=O)NC3CCCC3)C[C@@H]1O2	7.65
Cc1cc(N(C)C)nc(C2(C)CCCN2C(=O)c2cnccn2)n1 (stereo not given)	16.5
CC(NCc1ccccc1Cl)c1ccc(OCC(=O)NC2CC2)cc1 (stereo not given)	48.2
CCc1nc2n(n1)CC(NCc1cnn(-c3ccccc3)n1)CC2 (stereo not given)	10.9165
CS(=O)(=O)N1C[C@@H]2COC[C@H](C(=O)Nc3cnccn3)[C@@H]2C1	45.2
Cn1cc(N2CCC3(CCN(C(=O)c4cccn4C)C3)C2=O)cn1 (stereo not given)	23.6
